# Screening data deposited in PubChem by National Center for Advancing Translational Sciences (NCATS).
# Most compounds without a hit are left out; they make up all but 11% or so of the library.
# HCV inhibitor = inhibitors of hepatitis C virus infection; Huh7.5.1 HCVcc-Cre infection, luciferase reporter, 44 h; Potency, µM (highest dose often 41.8 µM), for the others: top-dose activity change, negative = inhibition, usual class: inhibitors; 3.4% of 340,000 active; AID 651820; note: % is set by controls: 0 for no effect and ±100 for the full control effect
#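 HCVcc-Cre virus at an moi near 0.5 was added right after compound to cells cultured 4 h from seeding (1,000 cells/well). Luciferase activity was determined 44 h later, 15 min after substrate addition at RT.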
# VACV Venus inh = inhibitors of vaccinia virus (Venus reporter); Potency, µM (top dose mostly 36.5 µM), without a hit: at the top dose activity change, negative = inhibition, most hits filed as inhibitors; Vaccinia virus Venus reporter expression, fluorescence; 0.46% of 330,000 active; calls by dose curve; tested in A549 cells; note: % is set by controls: 0 for no effect and ±100 for the full control effect; nearly all actives have a fitted effect of over 30% in size
# Pf growth 96h = P. falciparum growth inhibition at 96 hours; AID 504834; P. falciparum luciferase reporter growth, 96 h; Potency, µM (doses to about 28.7 µM), for the others: at the highest dose activity change, negative = inhibition, most hits filed as inhibitors; 6.9% of 320,000 active; note: % is set by controls: 0 for no effect and ±100 for the full control effect
#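 Delayed-death screen, second-generation endpoint: infected erythrocytes, 2% hematocrit, 0.05% parasitemia final; 96 hours at 37 C, 5% CO2; luciferase detection reagent; luminescence decrease equals reduced growth.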
# NS1 inh = blocks influenza NS1 protein function; Potency, µM (series often up to 46.1 µM), without a hit: at the highest dose activity, positive = more growth; AID 2326; 0.4% of 270,000 active; calls by dose curve; note: actives are rising curves; nearly all actives have a fitted effect of over 50% in size
#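 Growth recovery, yeast-based: influenza A NS1 expressed in S. cerevisiae causes slow growth, and suppressors are detected by OD600. The parent strain without NS1 is used as positive control.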
# VACV mCherry inh = vaccinia inhibition (mCherry reporter); Vaccinia virus mCherry reporter infection, fluorescence; Potency, µM (doses to about 36.5 µM), for the others: top-dose activity change, negative = inhibition, actives largely listed as inhibitors; 0.63% of 310,000 active; AID 720579; calls by dose curve; tested in A549 cells; note: % is set by controls: 0 for no effect and ±100 for the full control effect; nearly all actives have a fitted effect of over 35% in size
# Pf growth 48h = P. falciparum growth inhibition at 48 hours (one generation); 5.9% of 310,000 active; P. falciparum luciferase growth in erythrocytes, 48 h; AID 504832; Potency, µM (series often up to 28.7 µM), for inactives: at the top dose activity change, negative = inhibition, hits mostly inhibitors; note: % is set by controls: 0 for no effect and ±100 for the full control effect
#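 Read-out is firefly luciferase luminescence from an integrated reporter in P. falciparum, so falling signal marks reduced parasite growth. Infected erythrocytes were at 2% hematocrit and 0.1% parasitemia (final) in Albumax-supplemented RPMI 1640.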
# * marks the source's active call; other numbers are inactive results; i = inactive; ? = inconclusive; · = not tested or not shown; ! = not confirmed by another sample; [ ] = another dose, or the depositor's remark. Unless noted, calls come from the whole dose curve; as a rule, active = well fitted inhibition curve with a large enough effect; inconclusive = small, poorly fitted or top-dose-only effect, or another doubt; inactive = no such curve, though single readings can be large or run the other way. Potency is the fitted concentration of half-maximal effect.
SMILES,HCV inhibitor,VACV Venus inh,Pf growth 96h,NS1 inh,VACV mCherry inh,Pf growth 48h
Cc1nc(N2CCC(C)CC2)c2nnn(Cc3ccccc3)c2n1,?,-27%,15µM*,-31%,·,12µM*
C=CCSc1nnc(CSc2nc3sc4c(c3c(=O)[nH]2)CCCC4)n1-c1ccccc1,20%,-14%,?,-5%,-10%,-13%
O=C(O)COc1ccccc1/C=N/NC(=O)CSc1nnc(SCc2ccc(Cl)cc2)s1,2%,·,9%,12%,·,15%
Cc1cc(C)c2cc(CN(CCO)C(=O)NC3CCCCC3)c(=O)[nH]c2c1,-7%,-20%[7.34 µM],?,-1%,i[7.34 µM],-9%
CCOC(=O)c1ccc(OC(=O)CCCCCN=C(N)N)cc1,15%,-10%,4.5µM*,·,i,?
COc1c(F)c(F)c(C(=O)Nc2ccccc2N2CCN(C(=O)C(C)C)CC2)c(F)c1F,?,2%,57%,-34%,·,0.93µM*
COc1cc2c(cc1OC)CN(Cc1ccccc1)CC2,4%,-4%,?,6%,?,1%
Cc1ccc(C2C3=C(CC(C)(C)CC3=O)N(CCN3CCOCC3)C3=C2C(=O)CC(C)(C)C3)cc1,-8%,5%,?,-3%,2%,12µM*
O=c1[nH]c(O)c(C=Nc2ccc(Cl)c(C(F)(F)F)c2)c(=O)[nH]1,3%,-5%,41%,6%,-13%,?
C[C@H]1CN([C@@H](C)CO)C(=O)CCCn2nncc2CO[C@H]1CN(C)S(=O)(=O)c1cccs1,·,4%,·,·,-17%,·
C[C@H]1CCC/C=C/[C@@H]2C[C@H](O)C[C@H]2[C@@H](O)/C=C/C(=O)O1,?,?,·,·,-6%,·
O=C(Oc1ccc(Nc2ncnc3ccccc23)cc1)c1cccnc1,-13%,·,12µM*,1%,·,3%
Cc1ccccc1-n1cc(CNCc2c(C(=O)N(C)C)nc3ccc(Cl)cn23)cn1,-23%,·,-7%,2%,·,16%
CC(=O)c1cc(CC(=O)N2CCc3c([nH]c4ccccc34)C2c2ccccn2)cs1 (stereo unspecified),-25%,-11%,?,0%,?,?
COc1ccc(NC2CCCN(C(=O)CCN3Cc4ccccc4C3=O)C2)cc1 (stereo unspecified),6%,·,8.3µM*,1%,·,10%
COc1ccccc1CN1C[C@@H]2C[C@@H](C3=Cc4cc(Cl)ccc4OC3)N3CCC[C@@]23C1=O,11µM*,·,13µM*,16%,·,?
COc1ccc(F)cc1C(=O)C1CCCN(Cc2cccn2-c2ccccn2)C1 (stereo unspecified),?,-15%,3.3µM*,-3%,?,10µM*
CN1CCc2cc(Cl)c(O)cc2[C@H]2c3ccccc3CC[C@@H]21,·,·,9.5µM*,·,·,12µM*
O=C(NNC(=O)c1cccs1)c1ccc(Cl)c(Cl)c1,0%,-20%,?,-1%,-1%,25%
COc1cccc(C2CC(c3cccc(OC)c3)n3nc(N)nc3N2)c1 (stereo unspecified),17%,-13%,12µM*,7%,-13%,2%
CCC1OC(=O)C[C@@H](O)[C@H](C)[C@@H](OC2OC(C)CC(N(C)C)C2O)[C@@H](CC=O)C[C@@H](C)C(=O)/C=C/[C@]2(C)OC2C1C (stereo partly specified),·,·,0.0038µM*,·,·,13µM*
O=C(CN1CCOCC1)Nc1ccc2c(c1)OCCO2,5%,0%[7.34 µM],43%,4%,i[7.34 µM],66%
CCCn1c(O)c(N=NC(=O)c2cccnc2)c2cc(Br)ccc21,?,-9%,5.9µM*,-31%,?,5.9µM*
CC(Oc1cc2oc(=O)cc(-c3ccccc3)c2cc1Cl)C(=O)NCC1CCC(C(=O)O)CC1 (stereo unspecified),-10%,-1%,?,6%,-7%,-5%
O=C(Cc1nc2ccccc2[nH]1)c1ccc(Cl)cc1,?,-12%,?,-18%,-9%,2.3µM*
SMILES,HCV inhibitor,VACV Venus inh,Pf growth 96h,NS1 inh,VACV mCherry inh,Pf growth 48h
COC(=O)C/C=C/[C@@H](C)[C@@H](/C=N/OC[C@H]1O[C@H](c2ccccc2)C=C[C@@H]1Oc1ccc(OC)cc1)OC,7%[8.37 µM],·,?,-25%,·,-67%
CCCCCn1c(=O)[nH]c2cc(C(=O)NCCCN3CCCCC3)ccc2c1=O,10µM*,·,·,-6%,·,9.3µM*
CCOC(=O)N1CCN(C(=O)c2ccc3c(c2)N(Cc2ccccc2)CCS3)CC1,?,-11%,12µM*,-1%,-9%,?
COC(=O)c1cc(CSC(=N)N)ccc1OCCC(C)C,?,2%[7.34 µM],6.6µM*,2%,?,4.7µM*
Cc1ccc2c(c1)c(C)cc[n+]2Cc1ccccc1,?,-28%,0.19µM*,2%,?,0.37µM*
C=CC1=C(C)C2=CC3=NC(=C(CC(=O)[O-])C4=NC(=C(C)C4=C([O-])[O-])C=c4[n-]c(c(C)c4CC)=CC1=N2)C(CCC(=O)[O-])C3C.[Cu+2].[Na+].[Na+].[Na+] (stereo unspecified),·,-6%,·,·,-18%,·
CCOC(CNC(=O)c1cccn2c(=O)c3c(C)c(C)sc3nc12)OCC,2%,·,13µM*,9%,·,6.6µM*
CC#CC(=O)N1CCC(n2nccc2NC(=O)CCc2ccccc2)CC1,·,-5%,·,·,-4%,·
O=C(Cn1cc(COc2ccc3ccc(=O)oc3c2)nn1)c1ccc(O)cc1,2.5µM*,-3%,·,·,5%,·
Cc1ccc(C(=O)OCC(=O)Nc2ccc(F)c(Cl)c2)o1,27%,·,28%,·,·,-23%
Cc1cc(C)c2nc(N3CCC(C(=O)N4CCN(c5ncccn5)CC4)CC3)sc2c1,-29%,19%,4%,-14%,i,·
CCN(CC(=O)Nc1ccccc1C(F)(F)F)C(=O)c1ccc2[nH]c3c(c2c1)CC(C)CC3 (stereo unspecified),?,?,?,·,-27%,15µM*
CCN(Cc1ccccc1)C(=O)c1ccc(N(C)S(=O)(=O)c2ccc(C)cc2)cc1,-19%,-17%,?,·,-1%,15µM*
CCCN(CC(=O)Nc1ccccc1OC)C(=O)c1ccc2c(c1)NC(=O)C(C)S2 (stereo unspecified),-10%,·,?,·,·,10µM*
CN(C)c1cccc(C(=O)OCC(=O)N(C)c2ccccc2)c1,5%,-5%,11%,-8%,?,-3%
COc1ccc(C(=O)Nc2ccccc2C(=O)NC(Cc2ccc(O)cc2)C(=O)NNC(=O)c2ccc(C)cc2)cc1 (stereo unspecified),-24%,-18%,?,15%,i,?
COc1cccc(C(C(=O)NC2CCCC2)N(C(=O)c2ccco2)c2ccc(NC(C)=O)cc2)c1OC (stereo unspecified),-5%,-8%,49%,-2%,0%,1µM*
O=c1c(-c2ccco2)[n+]([O-])c2ccccc2n1OCc1ccccc1[N+](=O)[O-],?,-2%,29%,7%,-7%,-15%
O=C(Nc1ccncc1)C1CC(=O)N(c2ccccc2)C1 (stereo unspecified),23%,-6%,·,·,i,·
CCOC(=O)c1sc(N)c(C#N)c1CSc1nnc(C2CCCCC2)n1N,-4%,·,10µM*,4%,·,·
